Experimental data from PubChem BioAssay AID1159580 (chemical genetic matrix, 2015).
Several values for one entry are separate records, joined by “and”; a condition that tells them apart may be missing. Identical values can stand only once. Among all 5,500 compounds or so, about 2,000 (36%) were called active. Inconclusive results (about 18%) are left out. Cut-off read from the data, not from the text of the source: active = normalized growth mostly below about 0.91 (no sharp cut-off); inconclusive = no clear call, values can overlap the other calls; inactive = mostly above about 0.92. The list shows a part of the results.

Assay: chemical genetic growth profiling, strain panel (AID 1159580);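 note: tested at 20 µM; growth read once vehicle control cultures reached saturation at 30 °C; 1 = growth at the plate median or of vehicle wells; lower values mean less growth of the strain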
Details: growth OD

Measured: normalized growth

CCc1cccc2c3c([nH]c12)C(CC)(CC(=O)O)OCC3 (stereo not given)
inactive: S. cerevisiae deletion strains, locus YKL009W, strain mrt4, stronger effect = lower value 0.965 | S. cerevisiae deletion strains, locus YKL068W, stronger effect = lower value 1 | S. cerevisiae deletion strains, locus YKL085W, strain MDH1 (second series), stronger effect = lower value 0.992 | S. cerevisiae deletion strains, locus YKL085W, strain MDH1, stronger effect = lower value 0.992 | S. cerevisiae deletion strains, locus YKL160W, strain elf1, stronger effect = lower value 0.975 | S. cerevisiae deletion strains, locus YKL190W, strain CNB1, stronger effect = lower value 1 | S. cerevisiae deletion strains, locus YKR001C, strain vps1, stronger effect = lower value 0.98 | S. cerevisiae deletion strains, locus YKR026C, strain gcn3, stronger effect = lower value 0.987 | S. cerevisiae deletion strains, locus YKR091W, strain srl3, stronger effect = lower value 0.978 | S. cerevisiae deletion strains, locus YLL001W, strain dnm1, stronger effect = lower value 0.961 | S. cerevisiae deletion strains, locus YLL026W, stronger effect = lower value 0.99 | S. cerevisiae deletion strains, locus YLL041C, strain sdh2, stronger effect = lower value 0.976 | S. cerevisiae deletion strains, locus YLR027C, strain aat2, stronger effect = lower value 0.987 | S. cerevisiae deletion strains, locus YLR039C, strain RIC1, stronger effect = lower value 0.989 | S. cerevisiae deletion strains, locus YLR058C, strain SHM2, stronger effect = lower value 1.01 | S. cerevisiae deletion strains, locus YLR102C, strain apc9, stronger effect = lower value 1 | S. cerevisiae deletion strains, locus YLR113W, strain HOG1, stronger effect = lower value 0.938 | S. cerevisiae deletion strains, locus YLR221C, strain rsa3, stronger effect = lower value 0.993 | S. cerevisiae deletion strains, locus YLR258W, strain gsy2, stronger effect = lower value 0.994 | S. cerevisiae deletion strains, locus YLR262C, strain YPT6 (second series), stronger effect = lower value 0.93 | S. cerevisiae deletion strains, locus YLR262C, strain YPT6, stronger effect = lower value 0.978 | S. cerevisiae deletion strains, locus YLR268W, strain sec22, stronger effect = lower value 1.05 | S. cerevisiae deletion strains, locus YLR320W, strain mms22, stronger effect = lower value 1.01 | S. cerevisiae deletion strains, locus YLR330W, strain CHS5, stronger effect = lower value 1.01 | S. cerevisiae deletion strains, locus YLR342W, strain FKS1 (second series), stronger effect = lower value 1.03 | S. cerevisiae deletion strains, locus YLR342W, strain FKS1, stronger effect = lower value 0.985 | S. cerevisiae deletion strains, locus YLR357W, strain rsc2, stronger effect = lower value 0.918 | S. cerevisiae deletion strains, locus YLR370C, strain arc18, stronger effect = lower value 0.973 | S. cerevisiae deletion strains, locus YLR371W, strain rom2, stronger effect = lower value 0.987 | S. cerevisiae deletion strains, locus YLR384C, strain iki3, stronger effect = lower value 0.967 | S. cerevisiae deletion strains, locus YLR418C, strain cdc73, stronger effect = lower value 0.995 | S. cerevisiae deletion strains, locus YML016C, strain PPZ1, stronger effect = lower value 1 | S. cerevisiae deletion strains, locus YML032C, strain rad52, stronger effect = lower value 1.01 | S. cerevisiae deletion strains, locus YML120C, strain ndi1, stronger effect = lower value 0.977 | S. cerevisiae deletion strains, locus YML124C, strain tub3, stronger effect = lower value 1 | S. cerevisiae deletion strains, locus YMR058W, strain fet3, stronger effect = lower value 0.993 | S. cerevisiae deletion strains, locus YMR078C, strain ctf18, stronger effect = lower value 1 | S. cerevisiae deletion strains, locus YMR125W, strain sto1, stronger effect = lower value 0.924 | S. cerevisiae deletion strains, locus YMR129W, stronger effect = lower value 0.972 | S. cerevisiae deletion strains, locus YMR205C, strain PFK2, stronger effect = lower value 0.98 | S. cerevisiae deletion strains, locus YMR223W, strain ubp8, stronger effect = lower value 0.99 | S. cerevisiae deletion strains, locus YMR231W, strain pep5, stronger effect = lower value 0.967 | S. cerevisiae deletion strains, locus YMR263W, strain SAP30, stronger effect = lower value 1.01 and 1 | S. cerevisiae deletion strains, locus YMR307W, strain GAS1, stronger effect = lower value 0.923 and 1.01 | S. cerevisiae deletion strains, locus YNL067W, strain RPL9B, stronger effect = lower value 1.02 | S. cerevisiae deletion strains, locus YNL071W, strain lat1, stronger effect = lower value 0.988 | S. cerevisiae deletion strains, locus YNL128W, strain TEP1, stronger effect = lower value 1.01 | S. cerevisiae deletion strains, locus YNL153C, strain GIM3, stronger effect = lower value 1.02 | S. cerevisiae deletion strains, locus YNL175C, strain NOP13, stronger effect = lower value 0.994 | S. cerevisiae deletion strains, locus YNL183C, strain NPR1, stronger effect = lower value 0.93 | S. cerevisiae deletion strains, locus YNL197C, strain WHI3, stronger effect = lower value 0.954 | S. cerevisiae deletion strains, locus YNL209W, strain ssb2, stronger effect = lower value 0.972 | S. cerevisiae deletion strains, locus YNL224C, strain SQS1, stronger effect = lower value 0.987 | S. cerevisiae deletion strains, locus YNL233W, strain BNI4, stronger effect = lower value 1.01 | S. cerevisiae deletion strains, locus YNL248C, strain rpa49, stronger effect = lower value 0.981 | S. cerevisiae deletion strains, locus YNL250W, strain rad50, stronger effect = lower value 0.992 | S. cerevisiae deletion strains, locus YNL271C, strain bni1, stronger effect = lower value 1.01 | S. cerevisiae deletion strains, locus YNL298W, strain CLA4, stronger effect = lower value 0.984 | S. cerevisiae deletion strains, locus YNL307C, strain MCK1, stronger effect = lower value 1 | S. cerevisiae deletion strains, locus YNL322C, strain KRE1 (second series), stronger effect = lower value 0.965 | S. cerevisiae deletion strains, locus YNL322C, strain KRE1, stronger effect = lower value 1 | S. cerevisiae deletion strains, locus YNR049C, strain mso1, stronger effect = lower value 0.963 | S. cerevisiae deletion strains, locus YNR052C, strain pop2, stronger effect = lower value 1.01 | S. cerevisiae deletion strains, locus YOL006C, strain TOP1, stronger effect = lower value 1.08 | S. cerevisiae deletion strains, locus YOL012C, strain htz1 0.943 | S. cerevisiae deletion strains, locus YOL147C, strain pex11, stronger effect = lower value 1 | S. cerevisiae deletion strains, locus YOR001W, strain rrp6, stronger effect = lower value 0.949 | S. cerevisiae deletion strains, locus YOR061W, strain CKA2, stronger effect = lower value 1.01 | S. cerevisiae deletion strains, locus YOR069W, strain VPS5, stronger effect = lower value 1 | S. cerevisiae deletion strains, locus YOR070C, strain gyp1, stronger effect = lower value 0.981 | S. cerevisiae deletion strains, locus YOR080W, strain dia2, stronger effect = lower value 0.972 | S. cerevisiae deletion strains, locus YOR083W, strain WHI5 (second series), stronger effect = lower value 0.978 | S. cerevisiae deletion strains, locus YOR083W, strain WHI5, stronger effect = lower value 0.987 | S. cerevisiae deletion strains, locus YOR106W, strain vam3, stronger effect = lower value 0.969 | S. cerevisiae deletion strains, locus YOR136W, strain idh2, stronger effect = lower value 0.998 | S. cerevisiae deletion strains, locus YOR144C, strain elg1, stronger effect = lower value 1 | S. cerevisiae deletion strains, locus YOR184W, strain ser1, stronger effect = lower value 1.01 | S. cerevisiae deletion strains, locus YOR231W, strain MKK1, stronger effect = lower value 0.986 | S. cerevisiae deletion strains, locus YOR265W, strain rbl2, stronger effect = lower value 1 | S. cerevisiae deletion strains, locus YOR270C, strain vph1, stronger effect = lower value 0.969 | S. cerevisiae deletion strains, locus YOR290C, strain snf2, stronger effect = lower value 1 | S. cerevisiae deletion strains, locus YOR316C, strain cot1, stronger effect = lower value 1 | S. cerevisiae deletion strains, locus YPL051W, strain arl3, stronger effect = lower value 0.994 | S. cerevisiae deletion strains, locus YPL055C, strain LGE1, stronger effect = lower value 0.989 | S. cerevisiae deletion strains, locus YPL078C, strain atp4, stronger effect = lower value 0.963 | S. cerevisiae deletion strains, locus YPL106C, strain sse1, stronger effect = lower value 1.03 | S. cerevisiae deletion strains, locus YPL240C, strain hsp82, stronger effect = lower value 0.976 | S. cerevisiae deletion strains, locus YPL241C, strain CIN2, stronger effect = lower value 1.01 | S. cerevisiae deletion strains, locus YPL256C, strain CLN2, stronger effect = lower value 0.981 | S. cerevisiae deletion strains, locus YPR119W, strain clb2, stronger effect = lower value 1.01 | S. cerevisiae deletion strains, locus YPR141C, strain kar3, stronger effect = lower value 1 | S. cerevisiae deletion strains, locus YPR163C, strain tif3, stronger effect = lower value 1.01 | S. cerevisiae deletion strains, locus YPR167C, strain met16, stronger effect = lower value 1.01 | S. cerevisiae deletion strains, strain wtn01, stronger effect = lower value 0.994 | S. cerevisiae strains, strain wild type, stronger effect = lower value 0.999
